Molecules are shown by their SMILES. Compounds without any hit were thinned out: in the full panel of roughly 79,000, 15% have a hit. A number with no mark means an inactive call. Activity calls are given as the source filed them. No stated cut-off is given here; in the data, active means growth inhibition above about 70%; inactive means the rest.

This assay in a line: NCI Yeast Anticancer Drug Screen. Data for the cln2 rad14 strain (AID 165).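 Further: 0% = growth equal to vehicle treated cultures.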 Particulars: S. cerevisiae cln2 rad14 strain, at 50.0 µM, stronger effect = higher value. As to the method:
Growth inhibition of yeast strains with defined genetic alterations is measured as a screen for potential anti-cancer activity. Selected strains with alterations in DNA damage repair or cell cycle control were exposed to compounds and growth inhibition was measured relative to vehicle treated controls. The strain used in this assay is cln2 rad14
Consider `CCCCN1C(=O)c2cc(=O)[nH]c(O)c2C1C` (stereo not given), for which the growth inhibition is -0.55%.

As to `N#Cc1c(N)c(C(=O)O)nn(-c2cccc(C(F)(F)F)c2)c1=O`, the growth inhibition was 10.8%.

Turning to `C(=NCc1ccccc1)c1ccccc1-c1ccccc1C=NCc1ccccc1`, the growth inhibition was 91.8% (active).

As to `C[Si](C)(CNCCN)O[Si](C)(C)CNCCN`, the growth inhibition was 13.1%.

Consider `O/N=C1/CCCCCC1NO` (stereo not given), for which the growth inhibition was 15.4%.

For the compound `Brc1nccs1`, the growth inhibition was -11.1%.

For the compound `Cc1ccc(N=c2cc(-c3ccccc3)oc3ccccc23)cc1`, the growth inhibition is 3.7%.

For the compound `CC(C)CCCC(C)C1CCC2C3CC(=O)C4C=CCCC4(C)C3CCC12C` (stereo not given), the growth inhibition is 24%.

In the case of `COc1cc(C)c(C(=O)c2ccccc2NS(=O)(=O)c2ccc(C)cc2)cc1OC`, the growth inhibition was 22.6%.

For `Nc1nc(SCc2ccccc2)c2ncn(C3CC(O)C(CO)O3)c2n1` (stereo not given), the growth inhibition is -99.5%.

As for `Cc1ccc(NC(=O)CCc2nnc3s/c(=C\c4cccc([N+](=O)[O-])c4)c(=O)n23)cc1`, the growth inhibition was 14%.

Consider `CCOC(=O)/C=C/C(=O)O.[Cu+2]`, for which the growth inhibition was -13.7%.

In the case of `Cc1ccc(S/C=C/C(=O)Nc2ccccc2)cc1`, the growth inhibition was 43.1%.

For `Cn1c(=O)c(-c2ccccc2)cc2ccccc21`, the growth inhibition was -1.95%.

With `O=C(CC(=O)C(=O)CC(=O)OCc1ccccc1)OCc1ccccc1`, the growth inhibition was 11.9%.

For `Cc1ccc(S(=O)(=O)C(Sc2ccccc2)=S=NC(C)(C)C)cc1`, the growth inhibition was 53.4%.

With `c1ccc2c(c1)ncc1cc3c(cc12)[nH]c1ccccc13`, the growth inhibition is -11.1%.

On to `CCCCCCC1OCCC(C)O1` (stereo not given), for which the growth inhibition is -10.3%.

As to `C1=C(c2ccccc2)CC(c2ccc(-c3ccccc3)cc2)=C1`, the growth inhibition was -27.6%.

For `Cc1cc(C)c2c(SCc3ccc(Cl)cc3Cl)nc(N)nc2n1`, the growth inhibition is -27.9%.

On to `Clc1ccc(CSc2ccc3nncc(SCc4ccc(Cl)cc4Cl)c3c2)c(Cl)c1`, for which the growth inhibition is 36.8%.

On to `Cc1cc(C)nc(N)n1`, for which the growth inhibition is -42.9%.

Regarding `NC(=S)c1ccccn1`, the growth inhibition is -22.5%.

As for `C[n+]1nc([O-])oc1-c1ccccc1`, the growth inhibition was -3.65%.

Turning to `O=C(NCc1ccccc1)C1C2C=CC(C2)C1C(=O)NCc1ccccc1` (stereo not given), the growth inhibition is -6.3%.

For the compound `c1ccc(B2OCC(C3OB(c4ccccc4)OC4COB(c5ccccc5)OC43)O2)cc1` (stereo not given), the growth inhibition was -30.9%.

Take `C(=N\N1CCN(/N=C/c2ccc3ccccc3n2)CC1)/c1ccc2ccccc2n1`: the growth inhibition was 26.5%.

As to `CCOc1c(N=Nc2ccccc2Cl)c(-c2ccccc2)nn1C(N)=S`, the growth inhibition is 6.1%.

On to `Cc1nc(-c2ccccc2)oc1-c1ccccc1`, for which the growth inhibition was 6.95%.

Regarding `O=C(O)c1c(Br)c(Br)c(Br)c(Br)c1C(=O)Nc1ccc(Cl)cc1C(F)(F)F`, the growth inhibition was -6.55%.

As for `S=C1SCN(c2ccc3c(c2)OCO3)CN1c1ccc2c(c1)OCO2`, the growth inhibition was -0.6%.

With `Cn1ncc2c(=O)[nH]c(=S)[nH]c21`, the growth inhibition was -32.1%.

On to `CC(C)(C)c1ccc(OCCCl)c(Cl)c1`, for which the growth inhibition is -41.9%.

With `CCOc1c(N=Nc2ccccc2C)c(-c2ccccc2)nn1C(N)=S`, the growth inhibition is 25.4%.

For the compound `NCCC1([N+](=O)[O-])CCNCC1`, the growth inhibition is -14.7%.

Turning to `COC(=O)c1cc(C)cc(N(c2ccccc2[N+](=O)[O-])S(=O)(=O)c2ccc(C)cc2)c1C`, the growth inhibition was 1.2%.

In the case of `CC(=O)CCCCCCCCCCCCCC(C)=O`, the growth inhibition was -10.8%.

As to `Nc1ccc[nH]c1=O`, the growth inhibition was 8.8%.

Consider `O=C(CCC(CCC(=O)c1ccccc1)[N+](=O)[O-])c1ccccc1`, for which the growth inhibition was 4.55%.

With `CCOC(=O)c1ccc(-c2ccccc2)cc1`, the growth inhibition is -7.25%.

The record behind these values is PubChem BioAssay (NCI).
